Inconclusive results are not listed. Calls of active or inactive are those of the source. Calls come from the whole dose curve; as a rule, active = well fitted inhibition curve with a large enough effect in the repeat runs; inconclusive = weak or mixed curves; inactive = flat fitted curve, though single readings scatter.
% is set by controls: 0 for no effect and ±100 for the full control effect; potency is the fitted concentration of half-maximal effect.

The test is described as follows: qHTS assay to identify small molecule HDAC inhibitors (AID 1259364). For activity change, negative = inhibition: top concentration of the series differs between compounds. Note: nearly all actives have a fitted effect of over 45% in size. Conditions: HCT-116 HDAC-Glo I/II luminescence, 2 h; series mostly up to 92.4 µM; activity change, negative = inhibition: at the top concentration. The text has this: U.S. Tox21 Program National Center for Advancing Translational Sciences [NCATS] NIH Chemical Genomics Center [NCGC] U.S. Environmental Protection Agency [EPA] National Institutes of Environmental Health Sciences [NIEHS] National Toxicology Program [NTP] U.S. Food and Drug Administration [FDA] Tox21 Assay Overview: Histone deacetylases (HDACs) are a group of epigenetic enzymes that regulate gene expression by histone deacetylation. HDACs are capable of introducing epigenetic modifications and such aberrations contribute to the onset and progression of several human diseases, thus making HDACs a popular therapeutic target. For identifying endogenous class I/II HDAC inhibitors a homogenous, luminogenic HDAC I/II cell based assay was used to measure the relative activity of class I and II HDACs from cells. Wild type HCT-116 cells were used to screen Tox21 libraries for identifying class I/II HDAC inhibitors.
Tox21 Assay Protocol Summary: HCT-116 cells were dispensed at 1,500 per well in 5uL of culture medium into white solid bottom 1536-well plates (Greiner Bio-One, Monroe, NC) using a Multidrop Combi (Thermo Scientific, Waltham, MA) dispenser. The assay plates were incubated at 37 C and 5% CO2 for an overnight, and then 23nL of compounds dissolved in DMSO and positive control were transferred using a Pintool station (Wako, San Diego, CA). The assay plates were incubated at 37C and 5% CO2 for 2hr. After compound treatment, 4uL of HDAC-Glo reagent (Promega Corporation, Madison, WI) was added to each well of the assay plates using Flying Reagent Dispenser (FRD, Aurora Discovery, San Diego, CA) and incubated the assay plates at room temperature for 30min. The luminescence signal was quantified using a ViewLux plate reader (Perkin Elmer, Shelton, CT).
As to `COc1cc(OC)c2ccc(=O)oc2c1`, the “activity change, negative = inhibition” value is 3.4% (inactive). For the compound `CCCCCCCCCCCCCOS(=O)(=O)O`, the “activity change, negative = inhibition” value is -0.263% (inactive). For the compound `C=C(C)c1ccccc1`, the “activity change, negative = inhibition” value is -0.84% (inactive). The same measure, in the same setting: the same measure for `CCCCCCCC(=O)OCCCCCC`: 1.62% (inactive). In the case of `COc1ccc(C2C(=O)c3ccccc3C2=O)cc1`, the Potency is 23.7 µM (active). Turning to `CN(C)CC/C=C1\c2ccccc2Sc2ccc(Cl)cc21`, the “activity change, negative = inhibition” value is -17.9% [at 42.5 µM] (inactive). The same measure, in the same setting: as for `OCC(CO)n1cnc(-c2ccc(F)cc2)c1-c1ccnc(Oc2ccccc2)n1`, the figure is 0.126% (inactive). Consider `CCCCCc1ccco1`, for which the “activity change, negative = inhibition” value was -0.604% [at 42.5 µM] (inactive).

Regarding `CCN(Cc1cccc(S(=O)(=O)O)c1)c1ccc(C(=C2C=CC(=[N+](CC)Cc3cccc(S(=O)(=O)O)c3)C=C2)c2ccccc2S(=O)(=O)[O-])cc1`, the Potency was 6.14 µM (active).

For the compound `CC(C)(C)NCC(O)COc1cccc2c1C[C@H](O)[C@H](O)C2` (stereo not given in full), the “activity change, negative = inhibition” value is 1.86% [at 42.5 µM] (inactive).

As for `CC(=O)C(C)=O`, the “activity change, negative = inhibition” value was -0.168% (inactive). Same read-out and setting: as for `C[C@H](CS)C(=O)N1CCC[C@H]1C(=O)O`, the figure is 1.58% [at 42.5 µM] (inactive); as for `Nc1c(Cl)cc(Cl)cc1[N+](=O)[O-]`, 3.34% (inactive). In the case of `C[C@@H]1C[C@H]2[C@@H]3CCC4=CC(=O)C=C[C@]4(C)[C@@]3(F)[C@@H](O)C[C@]2(C)[C@@]1(O)C(=O)COP(=O)(O)O`, the “activity change, negative = inhibition” value was 4.52% (inactive).

As for `Nc1cccc2c(N)cccc12`, the “activity change, negative = inhibition” value is 0.021% (inactive). Same read-out and setting: as for `CN1C(CSCC(F)(F)F)Nc2cc(Cl)c(S(N)(=O)=O)cc2S1(=O)=O` (stereo not given), the figure is 0.973% [at 42.5 µM] (inactive). The same measure, in the same setting: as for `CCCCOC(=O)CCCCC(=O)OCCCC`, the figure is -1.45% (inactive); as for `CC(C)(C)S`, -1.77% (inactive); as for `CC(C)N=C=NC(C)C`, -0.75% (inactive).

For `CCCCCCCCCCCC(=O)OCC(O)CO` (stereo not given), the “activity change, negative = inhibition” value is 6.21% (inactive). On the same count and under the same terms, the same measure for `CNCc1ccc(NC(=O)c2c[nH]c3c2C(=O)CCC3)cc1`: -12.8% (inactive); for `CCC(C)(C)C(=O)O`: 1.17% (inactive). Still for that read-out and setting: as for `CC1CCC(C(C)CS)CC1S` (stereo not given), the figure is -2.24% (inactive); as for `O=C1c2ccccc2C(=O)c2c(O)ccc(O)c21`, -8.62% (inactive). Still for that read-out and setting: as for `CCCCCCC(O)CCOC(C)=O` (stereo not given), the figure is -0.0523% [at 240 µM] (inactive); as for `Cc1cc([N+](=O)[O-])ccc1N`, 0.683% (inactive); as for `CCCOC(=O)c1c(Cl)c(Cl)c(Cl)c(Cl)c1C(=O)OCCC`, -2.12% (inactive). Consider `CC(=O)N[C@@H](Cc1ccc(O)cc1)C(=O)O`, for which the “activity change, negative = inhibition” value was 3.44% [at 42.5 µM] (inactive). Same read-out and setting: the same measure for `O=C(O)CNC(=O)c1ccccc1I`: 3.13% [at 42.5 µM] (inactive); for `CCN(CC)CC(=O)Nc1c(C)cccc1C(=O)OC`: 4.88% [at 42.5 µM] (inactive); for `CC(C)(C(=O)c1cccnc1)c1cccnc1`: 2.3% [at 42.5 µM] (inactive).

`CC(=O)NCCO`: the “activity change, negative = inhibition” value is 9.06% (inactive). Consider `CC(C)(C)C(O)/C=C/c1ccc2c(c1)OCO2` (stereo not given), for which the “activity change, negative = inhibition” value is -11.2% [at 42.5 µM] (inactive). For `Cc1ccc(S(=O)(=O)NC(=O)NC2CCCCC2)cc1`, the “activity change, negative = inhibition” value was 3.87% [at 42.5 µM] (inactive). For `COc1ccc(-c2cc(=S)ss2)cc1`, the Potency was 11.9 µM (active).

In the case of `CCOC(=O)N1CCC(Nc2ccc(Cl)cc2N)CC1`, the “activity change, negative = inhibition” value was 8.12% [at 42.5 µM] (inactive). The same measure, in the same setting: as for `COC(=O)C1=C(C)NC(C)=C(C(=O)OC(C)(C)CN(C)CCC(c2ccccc2)c2ccccc2)C1c1cccc([N+](=O)[O-])c1` (stereo not given), the figure is 3.61% [at 42.5 µM] (inactive). For `O=C(O)CCS`, the “activity change, negative = inhibition” value was -4.21% (inactive). Turning to `CC(C)c1ccc(C(=O)N=C(N)N)cc1S(C)(=O)=O`, the “activity change, negative = inhibition” value is -2.73% [at 42.5 µM] (inactive). On the same count and under the same terms, the same measure for `CC(=O)NNC(C)=O`: 2.84% (inactive).
